# Measured values: PubChem BioAssay (NCATS)
# Records with an inconclusive call do not appear. Activity calls are given as the source filed them. Calls follow the shape of the dose curve; as a rule, active = well fitted curve in either direction with a large enough effect (not every such curve was filed as active); inconclusive = small, poorly fitted or top-dose-only effect, or another doubt; inactive = flat fitted curve, though single readings scatter.
# Target: Mitogen-activated protein kinase 10 (Mus musculus) (UniProt Q61831)
# Test: JNK3 AlphaScreen Assay (AID 530);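 also: kinase came from lysate of stimulated human HepG2 cells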
# Details: JNK3 lysate, c-Jun phosphorylation; series mostly up to 57.1 µM; activity change, negative = inhibition: at the top concentration
# Excerpt: NIH Chemical Genomics Center [NCGC]
# NIH Molecular Libraries Screening Centers Network [MLSCN]
# The c-jun N-terminal kinase (JNK) family are serine/threonine protein kinases that phosphorylate c-jun, a component of the transcription factor […] (AP-1). JNK kinases are members of the mitogen-activated protein kinase family including the extracellular regulated kinases and p38 kinases. Three JNK genes (JNK 1, 2, and 3) have been identified in humans so far. JNK1 and JNK2 have a broad distribution and JNK3 is primarily found in neuronal tissues and cardiac myocytes.
# JNK3 has been under consideration as a target for the treatment of neurodegenerative disorders. […] JNK pathway is also involved in pathological process in a mouse model of Parkinson's disease (Xia et al., 2001).
# Given these potential tissue distributions and links to neuroprotection, JNK3 inhibitors should provide useful investigational tools to study the role of this kinase in several diseases including, arthritis, stroke, myocardial infarction, ischemic injury and Parkinson's disease.
# A homogeneous AlphaScreen is developed to measure the activity of JNK3. AlphaScreen is a two bead-based proximity-dependent chemical energy transfer luminescent assay platform. The phosphorylation of a biotinylated c-jun substrate by JNK3 can be detected with an antibody raised against phosphorylated c-jun. This process brings streptavidin donor beads and Protein-A acceptor beads to within a proximity range of <200 nm, and subsequently lead a chemical luminescent reaction upon exciting donor beads with 680 nm laser excitation light. Inhibition of JNK3 activity by small molecules and subsequent decrease in the antibody binding to biotinylated c-jun could attenuate or abolish this chemical luminescent reaction.
# Yang DD, Kuan CY, Whitmarsh AJ, Rincon M, Zheng TS, Davis RJ, Rakic P and Flavell RA (1997) Absence of excitotoxicity-induced apoptosis in the hippocampus of mice lacking the Jnk3 gene. Nature 389:865-870. [PMID: 9349820]
# Herdegen T, Claret FX, Kallunki T, Martin-Villalba A, Winter C, Hunter T, and Karin M (1998) Lasting N-terminal phosphorylation of c-Jun and activation of c-Jun N-terminal kinases after neuronal injury. J.Neurosci. 18:5124-5135. [PMID: 9651196]
# Xia XG, Harding T, Weller M, Bieneman A, Uney JB and Schulz JB (2001) Gene transfer of the JNK interacting protein-1 protects dopaminergic neurons in the MPTP model of Parkinson's disease. Proc.Natl.Acad.Sci.U.S.A. 98:10433-10438.
# NCGC Assay Protocol Summary:
# GST-cJun (1-79) (Stratagene, La Jolla CA, #205145) was biotnylated by PerkinElmer (PerkinElmer-BioSignalInc. Montreal, Canada) and was detectable by the streptavidin Donor beads. Anti-(phospho)cJun (Ser73) antibody was from UpState (Charlottesvilles, VA, #06-659). JNK3-containing lysates were generated from HepG2 cells and pre-activated by interleukin1-beta and tumor necrosis factor alpha. All reagents were stored at -20 C before using. Phosphorylated biotinylated-GST-cJun was recognized by Anti-(phospho)cJun (Ser73) antibody and this process brings acceptor and donor beads together. Therefore JNK3 phosphorylation of cJun can be measured by Alpha reading by EnVision (PerkinElmer, Boston, MA).
# The composition of kinase buffer was (in mM) 20 tris- HCl (pH 7.6) 10 MgCl2, 1 DTT, and 0.1 Na3VO4 and 0.01% Tween-20. Beads were diluted in detection buffer containing (in mM) 20 tris-HCl (pH 7.7), 20 NaCl and 80 EDTA and 0.3% BSA. The assay was performed at room temperature. All compounds were screened as titrations from 0.6 nM to 46 uM final concentration. The assay was performed in 1536-well format (white solid bottom and untreated) as follows:
# Sequence,Parameter,Value,Description
# 1,Reagent,3 uL,Biotin-GST-cJun, Anti-(phospho)cJun and pre-activated JNK3-containing lysates
# 2,Compound,23 nL,Final concentration was 0.6nM to 46uM
# 3,Time,15 minutes,Room Temperature
# 4,Reagent,1 uL,ATP final concentration 10uM
# 6,Reagent,0.5 uL,2ng/well bead mixture
# […]
# % is scaled to controls: 0 for no effect and ±100 for the full control effect.
row,Compound,"activity change, negative = inhibition"
1,CCN(N=O)C(N)=O,16.2% (inactive)
2,C[C@@]12CC[C@H](O)C[C@@H]1CC[C@@H]1[C@@H]2CC[C@@]2(C)[C@@H](C3=CC(=O)OC3)[C@H](O)C[C@]12O,1.8% [at 11.4 µM] (inactive)
3,c1csc(CN2CCCC3(CCNCC3)C2)n1,-1.79% (inactive)
4,CN(C)C(=O)Nc1cccc(C(F)(F)F)c1,13.3% (inactive)
5,NCCc1c[nH]c2ccc(OC(=O)C(=O)O)cc12,8.58% [at 11.4 µM] (inactive)
6,S=C1NCCN1,3.69% (inactive)
7,[O-][Cl+2]([O-])O,-1.86% (inactive)
8,CCN=C=NCCCN(C)C,-0.714% [at 11.4 µM] (inactive)
9,CCCCCC[N+](=O)[O-],4.62% (inactive)
10,CC(C)CON=O,20.3% (inactive)
11,NC[C@@H](O)CSP(=O)(O)O,-5.07% [at 11.4 µM] (inactive)
12,c1ccc(C[N+]23CN4CN(CN(C4)C2)C3)cc1,-2.9% [at 11.4 µM] (inactive)
13,Nc1ccccc1-c1ccccc1,8.45% (inactive)
14,CCCCC(CC)COC(=O)c1ccc(C(=O)OCC(CC)CCCC)c(C(=O)OCC(CC)CCCC)c1 (stereo not given),23.3% (inactive)
15,O=C(O)C[O][Sb][O]CC(=O)O,1.01% [at 11.4 µM] (inactive)
16,N#CC(Cl)(Cl)Cl,16.1% (inactive)
17,C[N+]1(C)C2CC[C@H]1CC(OC(=O)[C@@H](CO)c1ccccc1)C2 (stereo not given in full),2.63% [at 11.4 µM] (inactive)
18,ClCC(Cl)CCl,8.14% (inactive)
19,O=[As](O)(O)c1ccc(NCc2ccccc2)cc1,1.56% [at 11.4 µM] (inactive)
20,S=c1[nH]c2ccccc2[nH]1,-16% (inactive)

row,Compound,"activity change, negative = inhibition"
1,Oc1cccc(Cl)c1Cl,16.5% (inactive)
2,CN1C[C@@H](CS(=O)(=O)N(C)C)C[C@H]2c3cccc4c3c(cn4C)C[C@@H]21,-1.87% (inactive)
3,Cn1c(=O)c2[nH]cnc2n(C)c1=O.[CH2-][C@H](Cc1cccc2cc(C(=O)O)c(=O)oc12)OC.[Hg].[OH-],-0.539% [at 11.4 µM] (inactive)
4,NCCCN1CCN(c2ccccc2)CC1,-2.39% [at 11.4 µM] (inactive)
5,Nc1ccc(Oc2ccc(N)cc2)cc1,1.42% (inactive)
6,CN(C)C(=O)Cl,19% (inactive)
7,CC(C)[C@]1(O)[C@@H](OC(=O)c2ccc[nH]2)[C@]2(O)[C@@]3(C)C[C@@]4(O)O[C@@]5([C@H](O)[C@@H](C)CC[C@]35O)[C@]2(O)[C@]41C,0.163% [at 11.4 µM] (inactive)
8,O=C(NCP(=O)(O)O)c1cccnc1,0.703% [at 11.4 µM] (inactive)
9,CN[C@H](Cc1ccccc1)c1cccc(OC)c1O,1.41% [at 11.4 µM] (inactive)
10,NC(=O)CN1C[C@@H](O)CC1=O,8.98% (inactive)
11,OCCOCCO,-11.7% (inactive)
12,CCOC(=O)CBr,3.86% (inactive)
13,CN(C)CS/C(N)=N/[C@H](O)C(Cl)(Cl)Cl,3.54% [at 11.4 µM] (inactive)
14,ClCc1ccccc1,6.8% (inactive)
15,Nc1cc(Cl)cc(C(=O)O)c1Cl,22.1% (inactive)
16,O=C(O)c1cc(N=Nc2ccc([As](=O)(O)O)cc2)ccc1O,2.47% [at 11.4 µM] (inactive)
17,NS(=O)(=O)c1ccc(-c2ccc([As](=O)(O)O)cc2)cc1,2.57% [at 11.4 µM] (inactive)
18,COc1ccc(C=O)cc1,-14.3% (inactive)
19,CCSCC[C@H](N)C(=O)O,3.04% [at 11.4 µM] (inactive)
20,O=C(Oc1ccc(S(=O)(=O)F)cc1F)c1ccccc1Cl,2.49% [at 11.4 µM] (inactive)
